Bioassay records: PubChem BioAssay, several laboratories
Rows were chosen to be rich in hits. Some 3.4% of all compounds tested hit in one or more screens of this group.
ADAM10 inh – ADAM10 inhibition, QFRET primary screen; O14672; recombinant ADAM10, EDANS/DABCYL FRET peptide cleavage, 3 h; inhibition, % at 7 µM; 0.62% of 370,000 active; AID 720582;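 active = inhibition above a per-campaign cutoff equal to the mean of compounds falling between control-based bounds plus 3 SD, cut at about 20% in these data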
HGIII-sPLA2 inh – Blocks human group III sPLA2 activity; Q9NZ20; 0.56% of 370,000 active; QFRET BODIPY PC-A2 liposome hydrolysis, fluorescence; inhibition, % at 12.2 µM;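 active = inhibition above mean plus 3 SD of compounds lying within the high and low control bounds, cut at about 19% in these data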
Target sequence (Q9NZ20 whole entry, looked up): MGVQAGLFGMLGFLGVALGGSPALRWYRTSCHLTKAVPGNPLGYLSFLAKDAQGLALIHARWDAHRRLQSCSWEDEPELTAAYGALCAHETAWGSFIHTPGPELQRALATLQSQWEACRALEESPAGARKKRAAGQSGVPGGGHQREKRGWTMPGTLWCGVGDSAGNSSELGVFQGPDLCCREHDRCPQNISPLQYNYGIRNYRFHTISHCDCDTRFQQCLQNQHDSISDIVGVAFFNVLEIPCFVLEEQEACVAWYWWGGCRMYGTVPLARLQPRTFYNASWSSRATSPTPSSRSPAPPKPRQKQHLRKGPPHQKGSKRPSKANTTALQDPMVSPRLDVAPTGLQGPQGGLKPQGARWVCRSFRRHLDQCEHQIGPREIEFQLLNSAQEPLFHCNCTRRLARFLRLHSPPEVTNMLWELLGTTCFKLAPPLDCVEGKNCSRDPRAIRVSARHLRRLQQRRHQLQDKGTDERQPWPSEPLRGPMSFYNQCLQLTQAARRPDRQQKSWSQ
proKLK7 act – proKLK7 (human) activation, primary screen; activation, % at 7 µM; 0.9% of 370,000 active; purified proKLK7, EDANS-DABCYL substrate fluorescence; 100% is mature enzyme control, 0% vehicle;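 active = activation above the mean of all tested compounds plus 3 SD, computed per campaign excluding outliers beyond control limits, cut at about 13% in these data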
ADAM17 inh – inhibits human ADAM17. recombinant ADAM17, EDANS/DABCYL FRET peptide cleavage. P78536. inhibition, % at 6.95 µM. 0.83% of 370,000 active;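 active = inhibition above the mean of compounds lying between control limits plus 3 SD, set per campaign, cut at about 8.5% in these data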
NRP1-CendR mod – alters CendR peptide binding to human NRP-1; AID 602438; FAM-RPARPAR peptide binding to NRP-1, fluorescence polarization; O14786; 0.85% of 360,000 active; inhibition, % at 25 µM;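 active = inhibition or corrected inhibition above about 18%, plus a signal ratio from 0.5 to 1.5, limit read from the data, passing the limit was not always enough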
KLK7 act conf – proKLK7 activation, confirmation | shares compounds with proKLK7 act | purified proKLK7, EDANS-DABCYL substrate fluorescence; scaled: vehicle 0, mature enzyme 100 | activation, % at 7 µM | 68% of 3,200 active;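 active = activation, as change over the incubation, above the mean of all tested compounds plus 3 SD, cut at about 13% in these data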
EDANS interfere – fluorescence interference counter-screen for KLK7 activators; activation, % at 7 µM; 80% of 3,200 active; EDANS-DABCYL substrate fluorescence interference, no enzyme, 4 h; solvent 0%, active enzyme control 100%; AID 686952; shares compounds with proKLK7 act;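 active = activation above the all-compound mean plus 3 SD, ignoring values outside control-based bounds, cut at about 4.8% in these data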;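 also: value is the 4 h activation minus the activation read at time zero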
EDANS interf – optically interferes with EDANS-DABCYL fluorescence, kallikrein-7 activator counter-screen; shares compounds with proKLK7 act; EDANS-DABCYL peptide fluorescence interference, no enzyme; EC50, µM; 20% of 250 active; AID 720493;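 active = compounds that raise the fluorescence signal in this interference counterscreen, with EC50 at or below 10 µM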;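 also: intact quenched peptide substrate alone read at 355 nm excitation and 520 nm emission; signal is fluorescence gain from T0 to T4 after four hours at room temperature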
Large screens that a line does not name were inactive (follow-up assays come after a bar, where shown).

O=C1[C@H]2C(c3ccccc3)=NN(c3ccccc3)[C@H]2C(=O)N1c1ccccc1	proKLK7 act 22 | KLK7 act conf inactive | EDANS interfere inactive
CCN(CC)C(=O)[C@H]1C[C@H](CC(=O)NCCCN(C)C)C(=O)N2CCc3c([nH]c4cc(-c5ccco5)ccc34)[C@]12C	proKLK7 act 90 | KLK7 act conf 73 | EDANS interfere 84
COc1cccc(N=Nc2ccc3cccnc3c2O)c1	none
COc1ccc(OC)c2c(N3CC(C)OC(C)C3)cc(C(F)(F)F)nc12 (stereo not given)	proKLK7 act 14.6 | KLK7 act conf 13.4 | EDANS interfere 12.1
Cc1cccc(NC(=S)NNC(=S)NC2CCCCC2)c1C	proKLK7 act 28 | KLK7 act conf inactive | EDANS interfere inactive
CCOc1ccc(-n2c(SCC(=O)Nc3ccc4c(c3)c3ccccc3n4CC)nnc2-c2cccnc2)cc1	none (no result: NRP1-CendR mod)
COc1ccc(CC(N)c2csc(Nc3ccc(S(C)(=O)=O)cc3)n2)cc1 (stereo not given)	proKLK7 act 26.9 | KLK7 act conf inactive | EDANS interfere inactive
CC(=O)Nc1ccc2c(c1)C(=O)c1ccccc1C2=O	none
COc1ccc(S[C@]2(C(=O)N3CCN(c4ncccn4)CC3)CC(=O)N(c3ccsc3)[C@@H]2c2ccc(OC)cc2)cc1	none (no result: NRP1-CendR mod)
COc1ccc(CCNC(=O)c2cc3c(=O)n4cccc(C)c4nc3n(Cc3ccco3)c2=N)cc1OC	none
COC(=O)C[C@@H]1CC[C@@H]2[C@@H](COc3ccc(NC(=O)Nc4ccccc4)cc3C(=O)N2C)O1	none (no result: NRP1-CendR mod)
COc1ccc(S[C@]2(C(=O)N3CCN(c4ncccn4)CC3)CC(=O)N(c3ccc(OC)cc3)[C@@H]2c2ccc(OC)cc2)cc1	none (no result: NRP1-CendR mod)
C=C(C)COc1cc2oc(=O)c(CC(=O)N3C[C@H]4C[C@@H](C3)c3cccc(=O)n3C4)c(C)c2cc1Cl	proKLK7 act 16 | KLK7 act conf 24 | EDANS interfere 25
O=C(NC1CCCCN(Cc2ccc(Cl)cc2)C1=O)c1cc(-c2ccccc2)no1 (stereo not given)	none (no result: NRP1-CendR mod)
CN1Cc2c(N3CCOCC3)nc3sc(C#N)c(N)c3c2CC1(C)C	proKLK7 act 16.7 | KLK7 act conf 67.8 | EDANS interfere 70.0
Cn1cc(CCOCc2ccc(Br)cc2)c2ccccc21	none (no result: NRP1-CendR mod)
O=C(NCCCN1CCCC1)c1ccc2c(c1)N(Cc1ccccc1)CCS2	proKLK7 act 51.0 | KLK7 act conf inactive | EDANS interfere inactive
Cc1ccc(-c2cc(C(=O)NCCCn3ccnc3)c3ccccc3n2)s1	proKLK7 act 35 | KLK7 act conf 75 | EDANS interfere 76
O=C(Nc1ccc(F)cc1)Nc1sccc1-c1nc2ccccc2s1	proKLK7 act 32 | KLK7 act conf inactive | EDANS interfere inactive
CCN1CCN(CCCNC(=O)c2ccc3c(c2)N(Cc2ccccc2)CCS3)CC1	proKLK7 act 35.4 | KLK7 act conf inactive | EDANS interfere inactive
COCC(=O)N(C)[C@H]1C[C@H]2c3[nH]c4ccccc4c3CCN2C(=O)[C@H]1[C@H](C)O	proKLK7 act 27 | KLK7 act conf 40 | EDANS interfere 42
COc1ccccc1Oc1coc2c(CN3CCN(C)CC3)c(O)ccc2c1=O	proKLK7 act 74 | KLK7 act conf 74 | EDANS interfere 78
O=S1(=O)c2ccc(Br)cc2OC[C@H](Cc2ccccc2)N1Cc1cn(CCC2OCCCO2)nn1	none (no result: NRP1-CendR mod)
Cc1ccc(-n2c(SCC(=O)c3ccccc3Br)nnc2-c2ccncc2)cc1	none (no result: NRP1-CendR mod)
CC(=O)c1cn(-c2ccc([N+](=O)[O-])cc2)c(=O)n(C)c1=O	none
CCc1c(C)c2cc(Cl)c(O)c(CN(C)C)c2oc1=O	proKLK7 act 80 | KLK7 act conf 66 | EDANS interfere 67
Cc1cccn2c(=O)c3cc(C(=O)NCc4ccco4)c(=N)n(C(C)C)c3nc12	proKLK7 act 26 | KLK7 act conf inactive | EDANS interfere inactive
O=C1CCN(S(=O)(=O)c2ccccc2)CCN1CCOCc1ccc(C(F)(F)F)cc1	none
CCN1CCN(Cc2c(O)ccc3c2O/C(=C\C=C\c2ccccc2OC)C3=O)CC1	none
